# Among all 320,000 compounds or so, about 7,600 (2.4%) were called active. About 3% were inconclusive and are not listed. The sample as a whole holds a higher share of actives than the screen did. Values without a mark were called inactive. Calls come from the whole dose curve; as a rule, active = well fitted activation curve with a large enough effect; inconclusive = small, poorly fitted or top-dose-only effect; inactive = no such curve, though single readings can be large or run the other way.
# Test: qHTS Assay for NPC1 Promoter Activators; note: nearly all actives have a fitted effect of over 60% in size;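 for activation: reporter is driven by a mutant NPC1 promoter; % of control where 0% means no effect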
# Settings: Huh7 NPC1 promoter luciferase reporter, 24 h; series mostly up to 9.22 µM; activation: at the top concentration
# Method in brief: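 Readout is luciferase luminescence, reflecting NPC1 promoter activation in stably transfected Huh7 cells after 24 h compound exposure at 37 °C in reduced-serum medium with 10% FBS.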
# Potency is the fitted concentration of half-maximal effect.
SMILES,activation [%],Potency
Cc1cc([N+](=O)[O-])ccc1NC(=O)C1CCCO1 (stereo not drawn),0.298,
CCOc1ccc(S(=O)(=O)N2CCC(C(=O)NCC(=O)Nc3cccc(Cl)c3C)CC2)cc1,-2,
COc1ccc(CCNC(=O)COC(=O)C2CC2C)cc1 (stereo not drawn),-0.82,
O=C(/C=C/c1ccc2c(c1)OCO2)NCc1ccc(F)cc1,1.01,
O=C(CNc1ccccc1N1CCCC1=O)Nc1cc(Cl)ccc1-n1cncn1,-0.612,
O=C(CSCc1ccccc1)N1CCc2ccccc21,,2.24 µM (active)
O=C(NCc1cccc(Cl)c1)C1=CC=CN2CCS(=O)(=O)N=C12,0.609,
Cc1cccc(-n2ncc3c(N4CCc5ccccc54)ncnc32)c1,,1.58 µM (active)
O=c1cc(CCl)nc2scc(-c3ccccc3)n12,-0.115,
Cc1ccc(C(=O)O/N=C(\N)c2ccccn2)cc1Cl,,1.58 µM (active)
Cc1cccc(NC(=O)Nc2ccc3c(c2)OCO3)n1,,1.78 µM (active)
Cc1[nH]c2ccccc2c1C(=O)C(C)Sc1nnc(C2CC2)o1 (stereo not drawn),-0.654,
Cc1nc(-c2ccccc2)sc1C(=O)/C=C/N(C)C,,2.82 µM (active)
O=C(CCN1c2ccccc2Sc2ccccc21)Nc1ccccc1,0.92,
CCc1cccc(NC(=O)COC(=O)c2cc(=O)c3ccccc3o2)c1,-1.37,
COc1ccc(NC(=O)CSc2nnc(C3CC3)n2C)cc1S(=O)(=O)N1CCCCC1,5.26,
Cc1cccc(NC(=O)COc2ccc(Br)cc2C)n1,,2.82 µM (active)
O=C(CN1CCN(C2CCS(=O)(=O)C2)CC1)N1N=C(c2ccc(Cl)cc2)CC1c1ccco1 (stereo not drawn),-0.837,
CCCCN(C(=O)C1CCC1)c1c(N)n(Cc2ccccc2)c(=O)[nH]c1=O,2.36,
Cc1ccc(N/C=C/C(=O)c2ccccc2)cc1C,,2 µM (active)
CC(C)C(=O)Nc1ccc2c(c1)oc1ccccc12,,3.55 µM (active)
CCOc1ccc(C(=O)Nc2nccs2)cc1[N+](=O)[O-],28.4,
CN(CCC1CCOCC1)Cc1cn[nH]c1-c1ccc(-c2ccccc2)cc1,0.243,

SMILES,activation [%],Potency
O=C(Nc1ccccc1N1CCN(c2ccccc2)CC1)c1cccc(F)c1,-1.86,
COC(=O)CSc1nc(C)c2ccc(OC)cc2n1,-0.564,
CCN(CC)S(=O)(=O)c1cc(C(=O)Nc2ccccn2)ccc1C,,2.24 µM (active)
Cn1c(SCC(=O)Nc2ccc(N3CCOCC3)cc2)nnc1C(F)(F)F,21.8,
O=C(NCc1ccc2c(c1)OCO2)c1ccc(Cl)s1,4.91,
O=C(Nc1ccccc1F)c1ccc2c(c1)OCO2,,3.98 µM (active)
c1cnc(N2CCN(c3ccc4ccccc4n3)CC2)nc1,,1.41 µM (active)
Cc1c(O)c(C)c2c(c1O)C(=O)C[C@@H](c1ccccc1)O2,1.52,
O=C(CNC(=O)c1ccccc1)NCC(=O)OCC(=O)c1ccccc1,-2.12,
CCOC(=O)N1CCN(C(=O)COc2ccc3oc4c(c3c2)CCCC4)CC1,0.817,
COc1ccc(NC(=O)Cn2cc(C(=O)c3ccncc3)c(=O)c3cc(C)ccc32)cc1Cl,-0.38,
Cc1ccc(NC(=O)c2cccs2)cc1S(=O)(=O)N(C)C,1.03,
CNS(=O)(=O)c1ccc(NC(=O)Nc2ccc3c(c2)OCO3)cc1,,2.51 µM (active)
Cc1ccc(-c2csc(-c3cc(C)on3)n2)cc1,24,
CC12CCC(C(=O)N3CCN(c4ncccn4)CC3)(c3nc4ccccc4nc31)C2(C)C (stereo not drawn),-0.0128,
O=C(Cc1cccs1)Nc1nnc(C2CC2)s1,-1.03,
CCN(CC(=O)Nc1ccc(NC(C)=O)cc1)C(=O)CSC(=S)N1CCCC1,1.02,
COc1ccc(NC(=S)N2CCc3cc(OC)c(OC)cc3C2)cc1,-3.04,
Cc1ccnc(NC(=O)CNC(=O)c2ccccc2)c1,3.23,
O=C(NCC1CCCO1)c1ccc(S(=O)(=O)Nc2ccc(F)cc2)cc1 (stereo not drawn),2.02,
COc1cccc(/C=C/C(=O)Nc2ccc3c(c2)OCCO3)c1,,2.51 µM (active)
Cc1ccc(-c2noc(CN3CCN(Cc4ccccc4)CC3)n2)cc1,-2.06,
CC(=O)Nc1ccc(NC(=O)COC(=O)c2ccccc2C(=O)c2ccccc2)cc1,1.63,

SMILES,activation [%],Potency
O=C(CN(C(=O)c1csnn1)c1ccc(Br)cc1)NC1CCCC1,1.31,
Cc1cc(N=Nc2ccc3ccccc3c2)ccc1O,,2.24 µM (active)
O=C(NCCS(=O)(=O)NCc1ccc(F)cc1)c1ccccc1,2.14,
C/C(=N\Nc1ccc(S(N)(=O)=O)cc1[N+](=O)[O-])c1cccs1,1.42,
CCOC(=O)c1sc(NC(=O)c2sc(C)nc2C)nc1C,-37.1,
O=C(CSc1nnnn1C1CCCC1)N1CCCCC1,,3.55 µM (active)
COc1ccccc1C1=CC(=O)C[C@H](c2ccc(F)cc2)C1,-0.292,
O=C(COC(=O)c1ccccn1)NNC(=O)c1ccc([N+](=O)[O-])cc1,0.17,
CCOC(=O)c1c(C)[nH]c(C(=O)OCC(=O)c2ccc(OC)cc2OC)c1C,-10.1,
Cc1ccc(S(=O)(=O)Nc2nc(CN3CCOCC3)nc3sc(C)c(C)c23)cc1,-3.18,
Cc1ccn(CCC(=O)N2c3ccccc3CC2C)n1 (stereo not drawn),-2.45,
C[C@H](NC(=O)C1CC(=O)N(c2ccc3c(c2)OCCO3)C1)C(=O)N1CCC(C(=O)O)CC1 (stereo partly drawn),-3.35,
NC(=O)c1cc2ccccc2o/c1=N/NC(=O)c1cccc(F)c1,19.3,
CCCCN(C(=O)C1=NN(c2cc(C)ccc2C)C(=O)CC1)c1c(N)n(CCC)c(=O)[nH]c1=O,-0.22,
O=C(NCCC1=CCCCC1)c1ccc(Cl)c([N+](=O)[O-])c1,1.81,
O=C(COC(=O)c1ccc(N2CCCC2=O)cc1)c1ccc(OC(F)F)cc1,1.32,
CC(=O)Nc1ccc(NC(=S)NC(=O)/C=C/c2ccccc2)cc1,-7.81,
CC(C)(C)OC(=O)NCCCCCNC(=O)c1[nH]cnc1C(=O)Nc1nccs1,9.24,
O=C(COC(=O)c1ccccc1Cl)NC1CCCCCCC1,-2.13,
COn1c(-c2ccc(Cl)cc2Cl)nc2ncccc21,-1.68,
COC(=O)C1=CO[C@@H](O[C@@H]2O[C@H](CO)[C@@H](O)[C@H](O)[C@H]2O)C2C1C[C@H](O)[C@@H]2C (stereo partly drawn),-0.388,
Cc1ccc(S(=O)(=O)NCC(=O)Nc2ccc3c(c2)OCCO3)cc1,-5.21,

# From PubChem BioAssay AID485313 (National Center for Advancing Translational Sciences (NCATS), 2010)
